The whole screen tested about 2,300 compounds, of which about 430 (19%) were called active. The list is a sample of the results. Values without a mark were called inactive.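 How the source made its calls: active means mean activation across triplicates above the hit threshold derived in the original primary screen (cut at about 15% in these data); inactive means the rest.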
target: 5-hydroxytryptamine receptor 2A (Mus musculus) (UniProt P35363); experiment: agonist activity at mouse 5-HT2A receptor – cell-based, luminescence, CHO-K1 PathHunter, triplicate, confirmation (AID 624381); conditions: CHO-K1 PathHunter beta-arrestin recruitment, at 7.6 µM, hits give high values, DMSO 0%, 30 µM serotonin 100%
Sequence (P35363 whole entry, looked up): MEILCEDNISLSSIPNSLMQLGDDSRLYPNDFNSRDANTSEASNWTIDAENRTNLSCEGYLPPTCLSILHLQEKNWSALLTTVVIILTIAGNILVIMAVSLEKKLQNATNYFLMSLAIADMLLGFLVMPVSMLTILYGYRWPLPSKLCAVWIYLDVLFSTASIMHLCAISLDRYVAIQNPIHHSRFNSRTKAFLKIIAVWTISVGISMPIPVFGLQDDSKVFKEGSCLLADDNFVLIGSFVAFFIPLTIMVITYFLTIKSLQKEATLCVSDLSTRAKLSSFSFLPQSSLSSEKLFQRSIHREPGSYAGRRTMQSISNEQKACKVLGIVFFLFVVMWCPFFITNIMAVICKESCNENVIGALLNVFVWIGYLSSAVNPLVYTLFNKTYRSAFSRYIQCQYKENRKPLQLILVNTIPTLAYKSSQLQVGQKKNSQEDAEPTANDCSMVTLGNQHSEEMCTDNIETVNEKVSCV

Structure (SMILES) | activation
C/C(=N\NC(=S)NC1CCCCC1)c1ccc(C)o1 | 29.7% (active)
Cc1ccc2nc(-c3ccncc3)cc(C(=O)Nc3ccncc3)c2c1 | 12.6%
CCOC(=O)c1cc(-c2ccccc2C)n(Cc2cc(C)no2)n1 | 2.4%
O=C(NCCCN1CCN(c2ccccc2F)CC1)C1CCC(=O)N1C1CCCCC1 (stereo unspecified) | 41.4% (active)
CCCCNc1c(-c2cccc(Sc3ccc(OC)cc3)c2)nc2ccccn12 | 5.41%
Cc1cc([N+](=O)[O-])ccc1NC1CCCC1 | 13.5%
Cc1ccc(CN2CCN(c3ncccn3)CC2)c(C)c1 | 118% (active)
Cc1ccc(S(=O)(=O)N2CCN(c3ncnc4ccccc34)CC2)cc1 | 9.56%
Cc1oc2cc(Br)c(O)c(Br)c2c1C(=O)c1ccccc1 | -2.71%
Cc1c(C(=O)NCC2CC2)sc(=O)n1Cc1cccc(F)c1 | -3.87%
Cc1ccc(NC(=O)CCOc2ccccc2)cc1S(=O)(=O)Nc1ccccc1Cl | 3.02%
Cc1ccc(NC(=O)CSc2nnc(COc3ccccc3C)o2)cc1 | -4.47%
O=C(O)c1ccc(S(=O)(=O)N2CCC(Cc3ccccc3)CC2)cc1 | -0.19%
CO/N=C/CC(=O)c1ccc(OC)cc1 | -1.94%
C=C1C(=O)OC2C1CCC(C)=CCCC1(C)OC21 (stereo unspecified) | -6.24%
CCOC(=O)c1ccc(NC(=O)Cn2cnc3cc(C)c(C)cc32)cc1 | -2.29%
COC(=O)c1ccc(CSc2nnc(NC(C)C)s2)cc1 | -5.43%
COc1ccc2[nH]cc(CCN3C(=O)c4ccc(C(=O)O)cc4C3=O)c2c1 | -1.14%
O=C(Cc1ccccc1)n1nc(-c2ccccc2)nc1NCc1ccco1 | 4.58%
COC(=O)[C@]12CCCCC=C1N(CCC1=CCCCC1)C(=O)[C@H](CC(=O)NCC1CCCCC1)C2 | -5.33%
O=S(=O)(c1ccc(OCC(O)CN2CCN(c3ccccc3Cl)CC2)cc1)N1CCOCC1 (stereo unspecified) | 41.2% (active)
CC(=O)c1ccc(OCC(=O)N(C)C2CCS(=O)(=O)C2)cc1 (stereo unspecified) | -3.74%
O=C(COC(=O)c1cc(S(=O)(=O)N2CCOCC2)ccc1F)NC1CC1 | -1.03%
Cc1[nH]c2ccccc2c1CCN(Cc1cccs1)C(=S)NC(C)(C)C | 4.41%

Structure (SMILES) | activation
Nc1cc(C(=O)N2CCN(c3ccccc3Cl)CC2)ccc1N1CC2CC(C1)c1cccc(=O)n1C2 (stereo unspecified) | -1.89%
COc1ccccc1Nc1nnc(SC(C)C(=O)NC2CC2)s1 (stereo unspecified) | -1.26%
C=CCn1c(=NC(=O)c2cccs2)sc2cc(NC(C)=O)ccc21 | -1%
O=C(Nc1cc(=O)[nH]c2ncnn12)c1ccccc1Cl | -5.17%
CC(C)c1cc(C(=O)O)on1 | 13.4%
O=C(Nc1cccc2cccnc12)c1ccc2sc([C@H]3C[C@H](O)[C@@H](CO)O3)nc2c1 | 4.32%
Cc1cc(C)n(S(=O)(=O)c2cccc([N+](=O)[O-])c2)n1 | -4.03%
CSc1nsc(SCC(=O)Nc2cc(C(=O)O)ccc2C)n1 | 1.2%
CC(=O)N1c2ccc(S(=O)(=O)N3CCC(C(=O)NC4CCCCC4C)CC3)cc2CC1C (stereo unspecified) | -5.72%
CCCC(=O)N=c1sc2cccc(F)c2n1C | -2.76%
COc1ccc(/C=N/Nc2ccccc2C(=O)O)cc1 | 4.6%
COCCN(Cc1cc2cc3c(cc2nc1Cl)OCO3)C(=O)c1cccc(C)c1 | 3.25%
Cc1cc(C(=O)OCC(=O)N2c3ccccc3NC(=O)C2(C)C)c(C)n1-c1ccccc1 | -2.45%
C[C@@H]1ON(C)[C@H]2C[C@H]3c4cc(N5CCN(C)CC5)ccc4CCN3C(=O)[C@@H]12 | 4.65%
CC(Nc1ccccc1)c1cccnc1 (stereo unspecified) | -3.04%
O=C(O)C1C2C=CC(O2)C1C(=O)NCCc1cccc(Cl)c1 (stereo unspecified) | 4.65%
COc1ccc(-c2nc3cc([N+](=O)[O-])ccc3o2)cc1OC | -2.5%
COC(=O)Cn1nc(-c2ccccc2)c2cc(Cl)ccc21 | -5.87%
Cn1c2c(c(=O)n(C)c1=O)C(c1ccc(O)cc1)Nc1ccccc1O2 (stereo unspecified) | -3.78%
Cc1ccc2c(c1)NCC(C(=O)NC1CCC(C)CC1)O2 (stereo unspecified) | -3.96%
CCOCCCNC(=O)Cc1cc(=O)[nH]c(=O)[nH]1 | -1.89%
N#CCSc1nn(-c2ccc(F)cc2)c(=S)s1 | -4.94%
N/C(=N\S(=O)(=O)c1cc(C(F)(F)F)cc(C(F)(F)F)c1)c1cccs1 | -1.99%
COc1cccc(NC(=O)CSc2nnc(-c3cccnc3)o2)c1 | -0.15%

Structure (SMILES) | activation
COc1ccc(N2CC(C(=O)NCCN3C(=O)S/C(=C\c4cccnc4)C3=O)CC2=O)c(OC)c1 (stereo unspecified) | -1.44%
CC(C)Oc1ccccc1C(=O)NC(CO)C(=O)O (stereo unspecified) | 0.21%
COc1ccc(NS(=O)(=O)c2cc(C(=O)Nc3ccccc3C(=O)O)ccc2C)cc1 | 5.94%
Cc1cccc(CN2CCN(C3CN(Cc4ccccc4)S(=O)(=O)C3)CC2)c1 (stereo unspecified) | 8.09%
CSc1ncnc2c1ncn2CCCNCc1cccs1 | -4.72%
O=C(c1ccco1)N1CCN(CCOc2ccccc2)CC1 | 34.5% (active)
COc1ccc(C(C)=O)cc1COC(=O)Cn1cnc2ccccc2c1=O | 2.93%
CS(=O)(=O)c1ccc2nc(NC(=O)C3CCCCC3)sc2c1 | -0.86%
O=C(OCC(=O)N1CCOCC1)c1ccc2ccccc2c1 | -4.74%
CN(C)[C@@H]1C(=O)C(C(N)=O)=C(O)[C@@]2(O)C(=O)C3=C(O)c4c(O)ccc(Cl)c4[C@@H](O)[C@H]3C[C@@H]12 | 40.1% (active)
Nc1c(N(Cc2ccco2)C(=O)c2cccc(F)c2)c(=O)[nH]c(=O)n1Cc1ccccc1 | -0.68%
CCn1cc(C(=O)OCC(=O)Nc2cccc(C)c2)c(=O)c2ccc(C)nc21 | -1.9%
CCn1c(SCC(=O)N2CCCC2=O)nc2ccccc21 | -2.49%
C/C(=N\NC(=O)COc1c(C)cccc1C)c1cccs1 | -2.38%
O=C1CCc2cc(S(=O)(=O)N3CCC(C(=O)NCc4ccccc4Cl)CC3)ccc2N1 | -6.01%
CCOc1ccc(/C(O)=C2\C(=O)C(=O)N(c3ccc(OC)cc3)C2c2ccccc2[N+](=O)[O-])cc1 (stereo unspecified) | 1.71%
CCOC(=O)[C@]12CCCC=C1N(Cc1ccc3c(c1)OCO3)C(=O)[C@H](CC(=O)NCc1cccs1)C2 | -3.55%
COc1ccc(C2c3[nH]c4ccccc4c3C[C@H]3C(=O)N(CC(C)C)CC(=O)N23)c(OC)c1 (stereo partly specified) | 0.84%
CCOC(=O)/C=c1\s/c(=C\c2ccccc2OC)c(=O)n1CC(=O)N1CCOCC1 | -3.42%
N#Cc1c(NC(=O)CCCl)sc2c1CCCCC2 | 0.58%
Cc1ccccc1CSCC(=O)NC(=O)NC(C)(C)C | -3.39%
COc1ccc2c(Cl)c(-c3nnco3)sc2c1 | -2.25%
O=C(NCc1ccco1)c1cccn2c(=O)c3c4c(sc3nc12)CCCC4 | -1.08%

— PubChem BioAssay AID624381 (The Scripps Research Institute Molecular Screening Center, 2012)
